Bioassay records deposited in PubChem by National Center for Advancing Translational Sciences (NCATS).
Sampled rows, rich in hits. Any-hit rate of the full collection: about 10%.
GLA inh pH 4.5: blocks human alpha-galactosidase A at pH 4.5. AID 1467. activity change, negative = inhibition, % at 105 µM. purified enzyme, 4-MU-alpha-Gal fluorescence, pH 4.5. 230,000 tested, under 10 active;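 note: 0% = full activity with enzyme and -100% = basal without enzyme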
aGal spleen mod: inhibitors or activators of human alpha-galactosidase in spleen homogenate; human spleen homogenate, 4MU-alpha-Gal fluorescence, 40 min; Potency, µM (highest dose often 80 µM), inactives show at the top dose activity change, negative = inhibition, most hits filed as inhibitors; 240,000 compounds, 0.008% hits; AID 2107;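 note: potency is the fitted concentration of half-maximal effect; 0% = enzyme with vehicle and -100% = no enzyme basal signal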
Target sequence (P06280 32-429 limits assumed): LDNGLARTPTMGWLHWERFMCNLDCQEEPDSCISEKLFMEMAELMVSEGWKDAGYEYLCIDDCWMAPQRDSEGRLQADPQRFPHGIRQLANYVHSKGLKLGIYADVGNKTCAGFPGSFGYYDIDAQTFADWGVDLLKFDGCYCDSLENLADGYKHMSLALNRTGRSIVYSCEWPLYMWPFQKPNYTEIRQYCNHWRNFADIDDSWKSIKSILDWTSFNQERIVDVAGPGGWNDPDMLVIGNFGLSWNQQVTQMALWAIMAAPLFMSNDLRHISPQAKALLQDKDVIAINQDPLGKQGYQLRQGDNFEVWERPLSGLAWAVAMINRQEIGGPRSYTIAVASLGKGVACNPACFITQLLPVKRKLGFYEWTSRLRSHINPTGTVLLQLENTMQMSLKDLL
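Inhibition or activation of alpha-galactosidase in human spleen homogenate is scored by 4-MU fluorescence after 40 min at 37C, pH 5.0, with 1 mM substrate. AC50s come from concentration-response fitted to the Hill equation.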
PNC assembly inh: perinucleolar compartment assembly inhibition | PC3M PTB-GFP, PNC prevalence imaging, 16 h; active compounds read low | activity change (PNC), negative = inhibition, % at 10 µM | 140,000 compounds, 3.1% hits;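 active = readout at or below -70, meaning at least 70% loss of cells showing the perinucleolar compartment, a nuclear body marking cancer cells; inconclusive = readout between -30 and a set limit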;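 note: plate controls were DMSO wells for no effect and camptothecin positive control wells for full effect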
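Read-out is percentage of cells bearing a perinucleolar compartment, from automated 20x imaging of fixed, Hoechst-stained PC3M PTB-GFP cells. Cells were seeded 4 h, then exposed 16 h to compound (23 nl of library stock) in duplicate plates.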
ALOX12 inhib: blocks human 12-lipoxygenase activity; purified 12-hLO, xylenol orange hydroperoxide absorbance; 150,000 compounds, 0.12% hits; Potency, µM (series often up to 57.1 µM), inactives show at the highest dose activity change, negative = inhibition, hits mostly inhibitors; P18054; note: potency is the fitted concentration of half-maximal effect; nearly all actives have a fitted effect of over 55% in size
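Hydroperoxide output read as Fe(III)-xylenol orange absorbance, 573-to-405 nm ratio, after 30 min reaction with 40 uM arachidonic acid. Enzyme: 150 nM purified human 12hLO, 15 min compound preincubation; 25 mM Hepes pH 7.0, room temperature.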
ALDH1A1 inh: blocks purified human ALDH1A1 activity | Potency, µM (top dose mostly 75.3 µM), without a hit: at the top dose activity, negative = inhibition, usual class: inhibitors | 220,000 compounds, 7.3% hits | P00352 | AID 1030 | Purified ALDH1A1, NADH fluorescence, propionaldehyde substrate; active = well fitted inhibition curve with a large enough effect, not every such curve was filed as active; inconclusive = small, poorly fitted or top-dose-only effect, or another doubt; inactive = no such curve, though single readings can be large or run the other way;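 note: potency is the fitted concentration of half-maximal effect; plate controls were no enzyme wells and a reference inhibitor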
HPGD block: HPGD (human) dehydrogenase inhibition. P15428. purified HPGD, NADH fluorescence kinetic, PGE2 substrate. Potency, µM, without a hit: at the top dose activity change, negative = inhibition, actives largely listed as inhibitors. 150,000 compounds, 4.3% hits. AID 894; active = well fitted inhibition curve with a large enough effect, not every such curve was filed as active; inconclusive = small, poorly fitted or top-dose-only effect, or another doubt; inactive = no such curve, though single readings can be large or run the other way; note: potency is the fitted concentration of half-maximal effect
Target sequence (P15428 whole entry, looked up): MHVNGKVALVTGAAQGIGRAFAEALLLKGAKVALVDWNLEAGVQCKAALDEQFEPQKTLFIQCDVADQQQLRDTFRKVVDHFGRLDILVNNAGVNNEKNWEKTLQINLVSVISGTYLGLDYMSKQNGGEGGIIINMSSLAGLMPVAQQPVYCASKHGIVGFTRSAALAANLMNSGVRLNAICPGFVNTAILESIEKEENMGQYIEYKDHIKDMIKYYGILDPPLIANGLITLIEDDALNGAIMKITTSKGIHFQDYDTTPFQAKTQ
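NADH formation kinetics: reaction with 30 uM PGE2 and 1 mM NAD+ (final), 20 nM enzyme, Tris-HCl pH 8 with Tween 20, after 15 min compound preincubation at room temperature. Fluorescence change, last versus first of five reads.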
Starred values were filed as active, the others as inactive; ? = inconclusive; . = no result shown; [ ] = another dose, or the depositor's remark. Unless noted, calls come from the whole dose curve; as a rule, active = well fitted curve in the direction sought with a large enough effect; inconclusive = small, poorly fitted or top-dose-only effect, or another doubt; inactive = no such curve, though single readings can be large; an effect the other way counts as inactive or inconclusive. Unless noted, % is set by controls: 0 for no effect and ±100 for the full control effect.

SMILES	GLA inh pH 4.5	aGal spleen mod	PNC assembly inh	ALOX12 inhib	ALDH1A1 inh	HPGD block
CC(C)n1c(NCCc2ccccc2)nc2c1c(=O)n(C)c(=O)n2C	3.4	9.8%	-16.3	-3.3%	8.3%	-7.2%
N#Cc1ccc(N=c2ssnc2Cl)cc1	-19.1	5.2%	?	-5.0%	1.58µM*	2µM*
COCC(C)NC(=O)c1cccc([N+](=O)[O-])c1 (stereo not drawn)	9.2	-3.7%	.	.	-8.9%	.
O=C(Nc1nnc(SCC(=O)N2CCOCC2)s1)c1ccccc1Cl	1.0	-0.8%	-9.2	2.5%	22.4µM*	?
CN1CC=C2C(C#N)=C(N)C(C#N)(C#N)[C@H](c3cccs3)[C@H]2C1	0.5	13.7%	-94.1*	-2.9%	?	?
CCN(CC)C(=O)C(=O)N/N=C/c1cccc(Br)c1	1.3	-15.8%	-22.5	3.6%	-11.0%	4.9%
O=C(NCc1ccco1)c1cnn2c1NC(c1ccc(Br)cc1)CC2C(F)(F)F (stereo not drawn)	-16.1	-0.6%	-5.6	-11.1%	1.7%	-26.3%
O=C(CCCCCn1c(=O)[nH]c2ccsc2c1=O)NCc1ccc2c(c1)OCO2	7.6	-2.0%	?	-7.2%	3.1%	-19.6%
COc1ccc(/C=C/C(=O)NC(=S)NNC(=O)c2ccco2)cc1OC	-0.7	-4.5%	.	.	.	.
CCCN1CCN(C(=S)Nc2ccc([N+](=O)[O-])cc2)CC1	-8.3	-4.0%	-6.1	-3.8%	31.6µM*	.
Cc1ccc(NC(=O)NNC(=O)c2cccs2)cc1	5.2	10.4%	48.2	-0.7%	5.9%	-9.2%
CCn1c(=O)c([N+](=O)[O-])c(NCCc2ccc(OC)c(OC)c2)c2ccccc21	5.2	5.1%	12.5	-5.2%	14.1µM*	8.91µM*
COc1cccc([C@@H]2Oc3ccc(Br)cc3C(=O)[C@H]2OC(=O)NCCOc2ccccc2)c1	-1.6	-10.6%	.	.	-0.2%	-7.2%
CN(C)S(=O)(=O)N1CCN(c2ccc([N+](=O)[O-])c(N3CCCCC3)c2)CC1	-9.2	0.1%	.	.	3.98µM*	.
COc1ccc(-n2c(=O)c(C)nc3cncnc32)cc1	.	-7.1%	.	-5.0%	25.1µM*	-29.6%
Cn1c(SCc2ccc(Cl)cc2)nc(C(F)(F)F)cc1=O	-4.9	1.3%	34.7	-0.1%	6.4%	-14.1%
CCOC(=O)c1c(NC(=O)CSc2cccc[n+]2[O-])sc(C(=O)Nc2ccccc2)c1C	4.6	?	.	.	28.2µM*	.
O=C(Nc1cccc(S(=O)(=O)N2CCCC2)c1)c1ccc2c(=O)n3c(nc2c1)CCCCC3	-11.8	-6.3%	?	1.0%	3.55µM*	-6.1%
O=c1nc(/C=C/c2cccn2-c2ccc([N+](=O)[O-])cc2)cc(C(F)(F)F)[nH]1	-4.1	6.2%	.	.	-0.6%	.
Cc1cccc(N(C(=O)Nc2ccc(Cl)cc2)C2=NCC(C)S2)n1 (stereo not drawn)	11.0	-4.4%	.	.	5.9%	.
O=C(NC1CCCC1)C(c1ccccc1)N(Cc1ccc2c(c1)OCO2)C(=O)Cc1cccs1 (stereo not drawn)	-6.1	-1.9%	?	-4.6%	1.0%	-6.4%
COc1ccc(N(CC(=O)Nc2ccccc2C(=O)O)S(=O)(=O)c2ccc(C)c([N+](=O)[O-])c2)cc1	-15.3	3.0%	.	.	?	.
O=C(Cc1cccs1)NCc1cccs1	-16.2	4.5%	?	-0.9%	?	15.8µM*
O=C(NNc1nc2cc3c(cc2s1)OCCO3)c1ccc(F)cc1	-5.2	-5.5%	.	.	0.4%	.
CCCCCCNC(=O)CC(c1ccccc1)c1cc(Br)ccc1O (stereo not drawn)	4.8	3.0%	3.5	-9.2%	0.3%	8.91µM*
SMILES	GLA inh pH 4.5	aGal spleen mod	PNC assembly inh	ALOX12 inhib	ALDH1A1 inh	HPGD block
COc1ccc(-n2c(=O)c(-c3ccc(Cl)cc3)nc3cnc(N4CCNCC4)nc32)cc1	.	-0.8%	.	.	?	.
COC(=O)c1ccc(Sc2ccccc2NS(=O)(=O)c2ccc(NC(C)=O)cc2)nc1	-0.4	4.9%	?	-1.4%	11.2µM*	-15.4%
Cc1nnc(SCc2nnc(-c3cccs3)o2)n1Cc1ccccc1	8.3	-3.1%	.	.	12.6µM*	.
COCCn1c(C)cc(C2=NNC(=Nc3ccc(OC)cc3)SC2)c1C	-3.0	-12.2%	?	?	10µM*	-15.7%
COC(=O)C(/C=C/C(C)Cc1cc(Br)cc(OCc2ccccc2)c1OC)OCc1ccccc1 (stereo not drawn)	.	-0.3%[17.5 µM]	.	.	-9.8%[13.5 µM]	.
O=[N+]([O-])c1nn(-c2ccc3c(c2)OCCO3)n(O)c1=NC1CCCC1	-0.8	10.8%	?	2.3%	?	-15.9%
Cc1ccc(Oc2ccc(NC(=O)CSc3n[nH]c(N)n3)cc2)cc1	-25.4	-2.5%	12.2	1.4%	?	-24.2%
COC(=O)CCCC(=O)Nc1ccc(Cl)c(Cl)c1	1.6	0.1%	-100.0*	3.7%	0.6%	-13.5%
O=C(CSc1nc2scc(-c3ccco3)c2c(=O)n1-c1ccccc1)NCC1CCCO1 (stereo not drawn)	-4.2	-0.1%	-6.3	-12.8%	12.6µM*	-9.2%
CC(C)CN1CC2(CCN(C(=O)c3cnccn3)CC2)C1	.	-12.3%	.	1.7%	-0.3%	-6.6%
COc1ccc(OCC(=O)N2CCc3c([nH]c4ccccc34)C2c2ccccn2)cc1 (stereo not drawn)	-2.8	-9.5%	.	.	0.447µM*	.
CCC(C)c1ccc(Nc2ncccc2C#N)cc1 (stereo not drawn)	0.0	-1.1%	51.4	-6.8%	?	17.8µM*
CC(/C=N/NC(=O)c1ccncc1)=C\c1ccc(C(C)C)cc1	2.6	-4.1%	?	-8.0%	?	.
Cc1cccc2cc(CN(CCCN3CCOCC3)Cc3nnnn3C(C)(C)C)c(=O)[nH]c12	0.8	1.6%	37.9	-1.2%	25.1µM*	-5.1%
CCc1nc(C)ccc1OC(=O)C12CC3CC(CC(C3)C1)C2	-4.9	3.4%	13.2	-5.5%	17.8µM*	-21.3%
CC(=O)Nc1ccc(C(=O)CSc2nnnn2C2CCCC2)cc1	-26.2	-5.3%	.	.	15.8µM*	.
CCOC(=O)c1c(C)nc2sccn12	-1.1	-4.4%	59.1	5.6%	-3.5%	-7.5%
CCc1ccc(OCc2ccccc2C(=O)Nc2ccc3nc(C)cc(N)c3c2)cc1	-5.1	-4.7%	.	-6.6%[0.00818 µM]	-5.5%	-14.8%
CC(=O)N1CCCc2cc(S(=O)(=O)N(C)Cc3ccccc3)ccc21	-0.7	0.0%	4.7	-8.2%	?	31.6µM*
Cc1ccc(CNC(=O)COc2ccc(C(=O)c3ccc(F)cc3)cc2)cc1	3.2	-10.9%	-20.3	-2.0%	?	39.8µM*
O=C(CNC(=S)NC(=O)c1ccco1)c1ccccc1	-8.9	-1.1%	-4.6	-9.5%	20µM*	-14.2%
